This is a sample that favours compounds with a hit; in the whole collection about 3.3% have one here.
AmpC no deterg: blocks E. coli AmpC beta-lactamase in detergent-free assay; 330,000 tested, 0.52% active; Potency, µM (top dose mostly 57.1 µM), for inactives: at the highest dose activity change, negative = inhibition, actives largely listed as inhibitors; AmpC nitrocefin hydrolysis, absorbance 480 nm, 0.0001% Triton; P00811;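 further: plate controls were no compound for no effect and no enzyme for full effect; nearly all actives have a fitted effect of over 20% in size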
Target sequence (P00811 whole entry, looked up): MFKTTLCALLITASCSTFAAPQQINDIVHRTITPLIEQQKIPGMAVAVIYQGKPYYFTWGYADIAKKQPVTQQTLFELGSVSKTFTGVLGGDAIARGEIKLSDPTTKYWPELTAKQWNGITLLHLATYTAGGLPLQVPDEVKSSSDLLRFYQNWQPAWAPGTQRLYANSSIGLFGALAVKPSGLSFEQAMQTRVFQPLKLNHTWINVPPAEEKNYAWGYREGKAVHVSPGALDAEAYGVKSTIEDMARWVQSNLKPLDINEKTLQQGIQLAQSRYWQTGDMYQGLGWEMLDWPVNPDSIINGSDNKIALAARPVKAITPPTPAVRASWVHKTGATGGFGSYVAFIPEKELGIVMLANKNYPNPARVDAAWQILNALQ
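AmpC (5.3 nM in the dispensed reagent) in 20 mM phosphate pH 7.0 with 0.01% (detergent screen) or 0.0001% Triton X-100 was preincubated with compounds for 15 min at room temperature. Nitrocefin was then added from an 800 uM solution, and hydrolysis was followed at 480 nm.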
AmpC inh detg: inhibitors of E. coli AmpC beta-lactamase with detergent. Potency, µM (series often up to 114 µM), without a hit: at the highest dose activity change, negative = inhibition, usual class: inhibitors. 370,000 tested, 0.041% active. AID 485294. P00811. AmpC hydrolysis of nitrocefin, absorbance 480 nm, 0.01% Triton;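 further: 0% = no-compound wells and -100% = no-enzyme wells; nearly all actives have a fitted effect of over 25% in size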
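AmpC (5.3 nM in the dispensed reagent) in 20 mM phosphate pH 7.0 with 0.01% (detergent screen) or 0.0001% Triton X-100 was preincubated with compounds for 15 min at room temperature. Nitrocefin was then added from an 800 uM solution, and hydrolysis was followed at 480 nm.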
Sm TGR block: inhibitors of Schistosoma mansoni thioredoxin glutathione reductase. Q962Y6. purified TGR, DTNB reduction, TNB absorbance 405 nm. Potency, µM (series often up to 114 µM), for the others: at the top dose activity change, negative = inhibition, hits mostly inhibitors. 360,000 tested, 3% active. AID 485364; further: nearly all actives have a fitted effect of over 60% in size
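Kinetic colorimetric format: TGR-catalysed, NADPH-driven DTNB reduction monitored via TNB absorbance. Enzyme dispensed at 20 nM; compound exposure 15 min at room temperature before reaction start.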
Starred values were filed as active, the others as inactive; ? = inconclusive; / = no result given; [ ] = remark or other dose. The call rests on the fitted dose curve; in most records, active means well fitted curve in the direction sought with a large enough effect; inconclusive means small, poorly fitted or top-dose-only effect, or another doubt; inactive means no such curve, though single readings can be large; an effect the other way counts as inactive or inconclusive. Unless noted, on the % scale 0 is the no-effect control and ±100 the full control effect; potency means the concentration at half of the fitted maximal effect.

SMILES	AmpC no deterg	AmpC inh detg	Sm TGR block
O=C1ON=C(c2ccccc2)/C1=C\c1ccco1	-45.1%	3.3%	25.1µM*
Cc1coc2cc3oc(=O)c(CCC(=O)NCc4ccccc4Cl)c(C)c3cc12	/	6.5%	2.2%
O=C(CN1CCN(C(=O)c2c(F)cccc2F)CC1)Nc1ccccc1C(F)(F)F	71.2%	0.3%	-13.0%
CCCCNC(=O)c1ccccc1C(=O)NCCCC	1.12µM*	0.2%	1.8%
O=C(COc1ccc(Cl)cc1Cl)Nc1nc2n(n1)C(c1ccccc1)CC(=O)N2 (stereo unspecified)	-30.3%	?	-26.2%
COc1ccc(/C=C2\N=C(C)OC2=O)cc1[N+](=O)[O-]	-14.6%	6.5%	10µM*
COc1ccc(-c2nc(CSCC(=O)N3CCN(c4cc(Cl)ccc4C)CC3)c(C)o2)cc1	/	-12.9%	-10.3%
Cc1ccc(NC(=O)CCn2cccc2)cc1Cl	-3.8%	-2.8%	35.5µM*
NS(=O)(=O)c1ccc(CNc2ccc3ccccc3n2)cc1	-14.7%	-8.8%	-0.8%
C/C(=N\NC(=O)c1ccccc1C)c1cccnc1	0.2%	1.7%	0.0%
CCN=c1scc(C)n1/N=C/c1cc(Br)c(O)c(Br)c1	-26.8%[11.4 µM]	-14.3%	?
COC(=O)c1ccc([C@@H]2Nc3c(OC)ccc(C)c3[C@@H]3C=CC[C@@H]32)cc1	/	3.3%	3.16µM*
CCCCCCCC(=O)N/N=C/c1ccc([N+](=O)[O-])o1	-15.3%	1.6%	?
O=C(CSc1nnc(-c2ccncc2)n1Cc1ccco1)c1ccc(Cl)cc1	5.7%	-4.4%	0.891µM*
O=C(CCS(=O)(=O)Cc1ccc(Cl)cc1)NCCc1ccccc1	-13.9%	?	-2.9%
Cc1ccc2c(c1)c1ncnc(N3CCOCC3)c1n2C	35.6%	?	6.5%
Cn1c(CSc2nc3ccccc3s2)nnc1SCC(=O)NCCCN1CCOCC1	-5.2%	-5.7%	-3.8%
O=[N+]([O-])c1ccc2c(c1)ncn2-c1ccccc1	-33.0%	?	0.0%
Nc1c2c(nc3sc4c(c13)CCCCC4)CCCCC2	-26.1%	-0.3%	2.8%
O=C(NCC1(N2CCCCC2)CCCCC1)c1cccc(S(=O)(=O)Nc2ccc(F)cc2)c1	-18.5%	2.3%	-19.1%
O=C(Nc1nccs1)C1CC(=O)N(CCc2ccc(F)cc2)C1 (stereo unspecified)	-18.0%	6.0%	-1.7%
CC1CCCCC1NC(=O)c1ccc(S(=O)(=O)N2CCN(C)CC2)cc1 (stereo unspecified)	-15.5%	?	-1.1%
CC1=CC(=O)C(C(C)C)=C/C1=N/OS(=O)(=O)c1ccccc1	-21.9%	-0.6%	25.1µM*
Cc1nc(N2CCN(C)CC2)c2c3c(sc2n1)CCCC3	9.6%	8.2%	6.2%
CC(/C=N/NC(=O)c1cccs1)=C\c1ccco1	-36.0%	-3.5%	31.6µM*
SMILES	AmpC no deterg	AmpC inh detg	Sm TGR block
Cc1ccc(-n2ncc(C(=O)Nc3cc(Cl)cc(Cl)c3)c2C2CCNCC2)cc1C	26.2%	0.9%	6.0%
COc1cccc(CNC(=O)CC2C(=O)NCCN2Cc2ccoc2)c1OC (stereo unspecified)	-0.4%	4.4%	20µM*
CN1c2ccccc2N(C)C1c1ccc2c(c1)OCO2	0.2%	?	-2.4%
COc1cccc(N2CCN(S(=O)(=O)c3ccc4c(c3)NC(=O)CS4)CC2)c1	-58.4%	-4.7%	1.3%
O=C(CSc1nnc(SCC(=O)c2ccco2)s1)c1ccco1	-44.4%	0.5%	39.8µM*
COC(=O)c1ccc(CSc2nnnn2C)o1	0.0%	5.1%	2.5%
Cc1ccc(NC(=O)CC2SC3=NCCCN3C2=O)c(C)c1 (stereo unspecified)	-2.4%	-13.9%	2.82µM*
O=C(Cn1c(=O)n(Cc2ccco2)c(=O)c2c3c(sc21)CCCCC3)Nc1ccccc1	-53.8%	0.6%	10µM*
Cc1nnc(SCC2=C(C(=O)O)N3C(=O)C(NC(=O)C(C)n4nc(C(F)(F)F)cc4C)C3SC2)s1 (stereo unspecified)	93.6%	-14.3%	7.08µM*
COc1ccc(-c2nc3ccccc3nc2-c2ccc(OC)cc2)cc1	40.0%	?	-11.5%
CCCCOC(=O)c1c(C)oc2c1cc(NS(=O)(=O)c1cc(OC)ccc1OC)c1ccccc12	/	13.2%	-0.3%
COc1ccc2ccc(OCC(=O)NCC3CCCO3)cc2c1 (stereo unspecified)	5.1%	0.0%	-9.8%
CC(=O)c1c(C)oc2c1cc(NS(=O)(=O)c1ccc(Br)cc1)c1ccccc12	/	4.7%	6.1%
COc1ccc(NC(=O)/C(Cl)=C(/Cl)S(=O)(=O)Cc2ccc(C)cc2)cn1	-10.7%	?	2.51µM*
CC1(C)CC(=O)C(C(C2=C(O)CC(C)(C)CC2=O)c2ccc(Br)s2)C(=O)C1 (stereo unspecified)	-28.5%	?	10µM*
Cc1ccc(S(=O)(=O)N2CN(Cc3ccco3)c3nc4ccccc4nc32)cc1C	-46.0%	5.4%	?
Cc1ccc(Cl)c2sc(N3CCN(C(=O)c4ccco4)CC3)nc12	137.5%	0.2%	4.6%
O=C(O)Cc1sc(Nc2ccccc2)nc1-c1ccccc1	/	0.4%	-16.4%
Cc1cc(-c2ccc(C)c(S(=O)(=O)NC(c3cccs3)C(C)C)c2)on1 (stereo unspecified)	/	-6.8%	-1.0%
O=C(/C=C/Nc1ccccc1C(=O)O)c1cccs1	-15.2%	1.1%	-3.7%
CCCN(CCC)CCCNC(=O)c1nn(C)c2c1CS(=O)(=O)c1ccccc1-2	/	3.0%	-1.4%
CCOC(=O)c1ccc(NC(=O)Cn2nc(C)c3ccccc3c2=O)cc1	-8.6%	?	0.0%
CCOC(=O)C(=Nc1ccc(Cl)cc1)NO	-26.0%	-1.6%	-15.8%
CCN(CC)C(=O)Cn1cc(C(=O)C(=O)NCc2cccnc2)c2ccccc21	-0.2%	-5.6%	5.8%
Cc1ccc(C)c(N(C)S(=O)(=O)c2ccc3c(c2)oc(=O)n3C)c1	-32.0%	-4.3%	-0.9%
SMILES	AmpC no deterg	AmpC inh detg	Sm TGR block
COc1cc(/C=C2/CC/C(=C/c3ccc(O)c(OC)c3)C2=O)ccc1O	-41.0%	-1.4%	44.7µM*
CCc1ccc(NC(=O)CSc2nc(-c3ccccc3Cl)nc3c2Cc2c(CO)cnc(C)c2O3)cc1	/	-0.3%	-33.7%
Cc1nnc(NC(=O)CCn2c(=O)oc3ccccc32)s1	-4.0%	-0.2%	14.3%
Cc1ccc(CN(C)C(=O)C2CCC(=O)N(CCc3ccccc3)C2)o1 (stereo unspecified)	33.9%	?	12.6µM*
COc1ccc(C(=O)OCC(=O)N2CCc3ccccc32)cc1S(=O)(=O)N1CCOCC1	185.6%	/	/
Cc1cc(-n2c(C)cc(C(=O)COc3ccc(Cl)cc3C(N)=O)c2C)no1	-30.5%	/	/
O=C(CSc1ncccc1-c1nc2ccccc2[nH]1)NCc1ccco1	-21.3%	-10.2%	12.6µM*
Cc1ccc(Cl)cc1N1CCN(C(c2ccc(F)cc2)c2nnc(-c3ccccc3)o2)CC1 (stereo unspecified)	/	4.2%	6.8%
C=CCn1c(SCC(=O)NCC2CCCO2)nc2scc(-c3ccco3)c2c1=O (stereo unspecified)	24.5%	?	7.94µM*

Compound activity (PubChem)
